Experimental data reported in PubChem BioAssay AID1159580 (chemical genetic matrix, 2015).
Out of some 5,500 compounds screened, about 2,000 (36%) were called active. Another 18% or so got no clear call; they are omitted. Cut-off read from the data, not from the text of the source: active = normalized growth mostly below about 0.91 (no sharp cut-off); inconclusive = no clear call, values can overlap the other calls; inactive = mostly above about 0.92. The list shows a part of the results.

Test: chemical genetic growth profiling, strain panel (AID 1159580);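 note: tested at 20 µM; growth read once vehicle control cultures reached saturation at 30 °C; 1 = growth at the plate median or of vehicle wells; lower values mean less growth of the strain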
Conditions: S. cerevisiae deletion strains, growth OD
[1] = locus YER002W, strain NOP16, stronger effect = lower value

Measured: normalized growth

COc1ccc(CCCOc2cc(CCn3ccnc3)ccc2OC)cc1
inactive: [1] 1.03

CCCCOc1cc(CC2CNC(=O)N2)ccc1OC (configuration not stated)
inactive: locus YAL021C, strain ccr4, stronger effect = lower value 0.939 | locus YAL026C, strain drs2, stronger effect = lower value 1 | locus YAL030W, strain snc1, stronger effect = lower value 1.01 | locus YAL040C, strain CLN3, stronger effect = lower value 1.08 | locus YBL061C, strain skt5, stronger effect = lower value 0.998 | locus YBR009C, strain hhf1, stronger effect = lower value 1.06 | locus YBR023C, strain chs3, stronger effect = lower value 0.992 | locus YBR171W, strain sec66, stronger effect = lower value 0.984 | locus YBR231C, strain swc5, stronger effect = lower value 1.01 | locus YBR279W, strain paf1, stronger effect = lower value 0.999 | locus YCL011C, strain gbp2, stronger effect = lower value 0.984 | locus YCL016C, strain dcc1, stronger effect = lower value 1 | locus YCL061C, strain MRC1 (second series), stronger effect = lower value 1 | locus YCL061C, strain MRC1, stronger effect = lower value 0.985 | locus YCL069W, strain vba3, stronger effect = lower value 0.994 | locus YCR088W, strain abp1, stronger effect = lower value 0.987 | locus YDL005C, strain med2, stronger effect = lower value 0.986 | locus YDL040C, strain nat1, stronger effect = lower value 0.999 | locus YDR001C, strain nth1, stronger effect = lower value 0.988 | locus YDR069C, strain doa4, stronger effect = lower value 1.01 | locus YDR137W, strain rgp1, stronger effect = lower value 0.971 | locus YDR150W, strain NUM1, stronger effect = lower value 1.01 | locus YDR159W, strain sac3, stronger effect = lower value 1.07 | locus YDR195W, strain ref2 0.992 | locus YDR297W, strain sur2, stronger effect = lower value 0.993 | locus YDR334W, strain swr1, stronger effect = lower value 0.968 | locus YDR335W, strain msn5, stronger effect = lower value 0.98 | locus YDR392W, strain spt3, stronger effect = lower value 0.975 | locus YEL003W, strain gim4, stronger effect = lower value 0.998 | locus YEL037C, strain rad23, stronger effect = lower value 0.994 | locus YEL061C, strain CIN8 (second series), stronger effect = lower value 0.981 | [1] 1.01 | locus YER015W, strain faa2, stronger effect = lower value 0.994 | locus YER016W, strain bim1, stronger effect = lower value 1.01 | locus YER111C, strain swi4, stronger effect = lower value 1.01 | locus YER155C, strain BEM2 (second series), stronger effect = lower value 1.04 | locus YFR010W, strain ubp6, stronger effect = lower value 0.994 | locus YGL167C, strain pmr1, stronger effect = lower value 1 | locus YGL173C, strain kem1, stronger effect = lower value 0.991 | locus YGL227W, strain vid30, stronger effect = lower value 1 | locus YGL240W, strain doc1, stronger effect = lower value 1.04 | locus YGL253W, strain hxk2, stronger effect = lower value 0.999 | locus YHR013C, strain ard1, stronger effect = lower value 0.979 | locus YHR027C, strain rpn1, stronger effect = lower value 0.992 | locus YHR030C, strain SLT2, stronger effect = lower value 0.97 | locus YHR079C, strain IRE1, stronger effect = lower value 0.973 | locus YHR142W, strain chs7, stronger effect = lower value 0.914 | locus YJL092W, strain hpr5, stronger effect = lower value 0.967 | locus YJL095W, strain BCK1 (second series), stronger effect = lower value 0.989 | locus YJL095W, strain BCK1, stronger effect = lower value 0.978 | locus YJL115W, strain asf1, stronger effect = lower value 0.99 | locus YJL129C, strain trk1, stronger effect = lower value 0.965 | locus YJL154C, strain vps35, stronger effect = lower value 0.993 | locus YJL164C, strain tpk1, stronger effect = lower value 0.972 | locus YJL166W, strain qcr8, stronger effect = lower value 0.996 | locus YJL187C, strain SWE1, stronger effect = lower value 0.998 | locus YJR066W, strain TOR1, stronger effect = lower value 0.935 | locus YJR075W, strain HOC1, stronger effect = lower value 1.01 | locus YKL160W, strain elf1, stronger effect = lower value 0.954 | locus YKR026C, strain gcn3, stronger effect = lower value 0.981 | locus YKR091W, strain srl3, stronger effect = lower value 0.989 | locus YLL001W, strain dnm1, stronger effect = lower value 0.988 | locus YLL026W, stronger effect = lower value 0.998 | locus YLL041C, strain sdh2, stronger effect = lower value 0.984 | locus YLR027C, strain aat2, stronger effect = lower value 0.982 | locus YLR113W, strain HOG1, stronger effect = lower value 0.978 | locus YLR221C, strain rsa3, stronger effect = lower value 0.971 | locus YLR258W, strain gsy2, stronger effect = lower value 1.02 | locus YLR262C, strain YPT6 (second series), stronger effect = lower value 1 | locus YLR320W, strain mms22, stronger effect = lower value 1.02 | locus YLR342W, strain FKS1, stronger effect = lower value 1 | locus YLR357W, strain rsc2, stronger effect = lower value 1.02 | locus YLR370C, strain arc18, stronger effect = lower value 0.978 | locus YLR384C, strain iki3, stronger effect = lower value 0.993 | locus YML120C, strain ndi1, stronger effect = lower value 0.968 | locus YMR058W, strain fet3, stronger effect = lower value 0.978 | locus YMR125W, strain sto1, stronger effect = lower value 1.02 | locus YMR129W, stronger effect = lower value 0.992 | locus YMR205C, strain PFK2, stronger effect = lower value 1.06 | locus YMR231W, strain pep5, stronger effect = lower value 1 | locus YNL071W, strain lat1, stronger effect = lower value 0.987 | locus YNL128W, strain TEP1, stronger effect = lower value 1.01 | locus YNL175C, strain NOP13, stronger effect = lower value 1.02 | locus YNL183C, strain NPR1, stronger effect = lower value 0.956 | locus YNL197C, strain WHI3, stronger effect = lower value 1.03 | locus YNL209W, strain ssb2, stronger effect = lower value 1 | locus YNL224C, strain SQS1, stronger effect = lower value 1.01 | locus YNL248C, strain rpa49, stronger effect = lower value 0.93 | locus YNL322C, strain KRE1 (second series), stronger effect = lower value 0.987 | locus YNL322C, strain KRE1, stronger effect = lower value 1.02 | locus YNR049C, strain mso1, stronger effect = lower value 0.992 | locus YOR001W, strain rrp6, stronger effect = lower value 0.951 | locus YOR070C, strain gyp1, stronger effect = lower value 1.01 | locus YOR080W, strain dia2, stronger effect = lower value 0.99 | locus YOR083W, strain WHI5 (second series), stronger effect = lower value 1 | locus YOR083W, strain WHI5, stronger effect = lower value 0.944 | locus YOR106W, strain vam3, stronger effect = lower value 0.958 | locus YOR231W, strain MKK1, stronger effect = lower value 0.976 | locus YOR265W, strain rbl2, stronger effect = lower value 0.998 | locus YOR270C, strain vph1, stronger effect = lower value 0.94 | locus YOR290C, strain snf2, stronger effect = lower value 0.987 | locus YPL051W, strain arl3, stronger effect = lower value 0.963 | locus YPL078C, strain atp4, stronger effect = lower value 0.921 | locus YPL106C, strain sse1, stronger effect = lower value 1.04 | locus YPL240C, strain hsp82, stronger effect = lower value 0.99 | locus YPL256C, strain CLN2, stronger effect = lower value 0.948
